Records with an inconclusive call do not appear. Entries that show only a call come without a potency. Calls of active or inactive are those of the source. Calls come from the whole dose curve; as a rule, active = well fitted cell-killing curve with a large enough effect; inconclusive = small, poorly fitted or top-dose-only effect; inactive = flat fitted curve, though single readings scatter.
Potency is the fitted concentration of half-maximal effect.

The nature of this experiment: qHTS of pediatric cancer cell lines to identify multiple opportunities for drug repurposing: Primary screen for DAOY cells (AID 1347090). Note: nearly all actives have a fitted effect of over 55% in size. As to conditions: DAOY medulloblastoma viability, CellTiter-Glo luminescence, 48 h; series mostly up to 46 µM. From the text: Drug repurposing or repositioning has been offered as a strategy for drug development in oncology programs. This approach has special potential for childhood cancers and other rare or orphan diseases, where the expected return on new drug development has been a disincentive to pharmaceuticals.
In this project we exploit the poly-pharmacology of drugs to discover new indications via phenotypic screening of a panel of 19 well-characterized cell lines derived from solid tumors seen in children and adolescents. The goal is to identify approved drugs with previously unrecognized anticancer properties that has the potential to reveal new mechanisms and biological processes involved in carcinogenesis or drug resistance. We employed a titration-based paradigm (quantitative high-throughput screening or qHTS), where all compounds were tested at multiple concentrations for their effect on cell viability. Concentration-response curves (CRCs) were derived directly from the primary screen, and both potency and efficacy values were used to identify compounds with robust bioactivity profiles. We screened the NIH Chemical Genomics Center (NCGC) Pharmaceutical Collection (NPC) and Mechanism Interrogation Plate (MIPE) small molecule collections of approved and investigational compounds against these cell lines; and measured metabolically active cells after 48 hours of compound treatment as a proxy for cell viability.
Assay Submitter: Nathalia J. Martinez, National Center for Advancing Translational Sciences, National Institutes of Health, Rockville, MD, USA; email: natalia.martinez@nih.gov
[1] Shen, M et al. Quantitative high-throughput phenotypic screening of pediatric cancer cell lines identifies multiple opportunities for drug repurposing. Oncotarget 2017 Dec 19;9(4):4758-4772. PMID 29435139.
The cells were obtained from University of North Carolina (UNC), Pediatric Preclinical Testing Program (PPT), and Coriell Institute (CI).
qHTS cell viability assay:
Cells were assayed in growth media at a density of 500-1,000 cells/well. Five microliters of cells were dispensed into 1,536-well, white, solid-bottom, TC-treated plates (Greiner Bio One) using a multidrop dispenser and incubated at 37 degrees C, 5% CO2, under a humidified atmosphere for 5 hours. Twenty-three nanoliters of compounds and controls (neutral control DMSO or positive control bortezomib at final concentration of 2.3 µM) were subsequently transferred by Kalypsys pintool. For primary screens, the MIPE collection was tested at 11-point dilutions (final concentrations range from 0.78 nM to 46 µM) and the NPC collection at 8-point dilutions (final concentrations range from 0.59 nM to 46 µM). Compounds tested in follow-up screens were assayed at 11-point dilutions. Cells were incubated for 48 hours, followed by addition of 3 uL of CellTiter-Glo (Promega). After a 15 min incubation at room temperature, samples were analyzed for luminescence intensity using a ViewLux High-throughput CCD imager equipped with clear filters.
Background: In qHTS, concentration-response curves come from the screen itself.
For `Cn1cnc2c(F)c(Nc3ccc(Br)cc3Cl)c(C(=O)NOCCO)cc21`, the Potency is 14.8 µM (active).

With `CCCC(CCC)C(=O)O`, the Potency result was “inactive”.

For the compound `O=C(NOC[C@H](O)CO)c1ccc(F)c(F)c1Nc1ccc(I)cc1F`, the Potency was 18.7 µM (active).

As to `Nc1cccc(S(=O)(=O)N2CCCN(S(=O)(=O)c3ccc4c(c3)OCCO4)CC2)c1`, the Potency entry was “inactive”.

On to `Cc1cc(C=c2sc3nc4ccccc4n3c2=O)c(C)n1-c1ccccc1`, for which the Potency entry is “inactive”.

As to `CN(C)C(=O)c1ccc(S(=O)(=O)c2ccc(NC(=O)[C@@](C)(O)C(F)(F)F)c(Cl)c2)cc1`, the Potency was 18.7 µM (active).

As for `S=C(NCc1ccc2c(c1)OCO2)N1CCN(c2ncnc3c2oc2ccccc23)CC1`, the Potency is 2.15 µM (active).

Turning to `CC(C[N+](C)(C)C)OC(N)=O` (stereo not given), the Potency entry was “inactive”.

With `NNCCc1ccccc1`, the Potency result is “inactive”.

With `O=C1CCCC2=C1C(c1[nH]ncc1Cl)N=C(Nc1nc3ccccc3o1)N2` (stereo not given), the Potency result was “inactive”.

Consider `CC(C)NCC(O)COc1ccc(COCCOC(C)C)cc1` (stereo not given), for which the Potency entry was “inactive”.

Turning to `NC(=O)C1CCCc2c1[nH]c1ccc(Cl)cc21` (stereo not given), the Potency result was “inactive”.

`CCCc1nc2c(C)cc(-c3nc4ccccc4n3C)cc2n1Cc1ccc(-c2ccccc2C(=O)O)cc1`: the Potency entry was “inactive”.

Take `Cc1ccc(N(CC2=NCCN2)c2cccc(O)c2)cc1`: the Potency entry was “inactive”.

For `N=c1nc(N2CCCCC2)cc(N)n1O`, the Potency entry is “inactive”.

`Cn1c(=O)c(F)c(Nc2ccc(I)cc2F)c2c(=O)n(C[C@@H](O)CO)cnc21`: the Potency is 18.7 µM (active).

Regarding `O=C(O)CCc1ccc(NCc2cccc(Oc3ccccc3)c2)cc1`, the Potency entry is “inactive”.

With `O=C(C1CC1)N1CC[C@@H](Cn2c(-c3ccc(-c4ccc5occc5c4)cc3)nc3cnccc32)C1`, the Potency result is “inactive”.

In the case of `CCc1cncnc1N1CCN(Cc2nc3ccc(C(F)(F)F)cc3[nH]2)CC1`, the Potency was 18.7 µM (active).

`CNCc1ccc(-c2[nH]c3cc(F)cc4c3c2CCNC4=O)cc1`: the Potency entry is “inactive”.

On to `OC(CN1CCC(Cc2ccc(F)cc2)CC1)c1ccc(Cl)cc1` (stereo not given), for which the Potency result is “inactive”.

Regarding `CCCS(=O)(=O)Nc1ccc(F)c(C(=O)c2c[nH]c3ncc(-c4ccc(Cl)cc4)cc23)c1F`, the Potency is 18.7 µM (active).

Regarding `O=C(Nc1nc2ccccc2n1CCN1CCOCC1)c1cccc([N+](=O)[O-])c1`, the Potency is 7.43 µM (active).

Regarding `COc1ccc2nc(S(=O)Cc3ncc(C)c(OC)c3C)[nH]c2c1` (stereo not given), the Potency entry was “inactive”.

In the case of `Oc1cccc(-c2nc(N3CCOCC3)c3oc4ncccc4c3n2)c1`, the Potency is 2.15 µM (active).

In the case of `CNC(=O)c1ccc(N2C(=S)N(c3ccc(C#N)c(C(F)(F)F)c3)C(=O)C2(C)C)cc1F`, the Potency result was “inactive”.

Regarding `CCN(CC)CCCC(C)Nc1nc(C)cc(Nc2ccc3nc(C)cc(N)c3c2)n1` (stereo not given), the Potency result was “inactive”.

Consider `Nc1ccc(S(=O)(=O)Nc2ccnn2-c2ccccc2)cc1`, for which the Potency entry is “inactive”.

Regarding `Cc1csc(NC(=O)c2sc3nc4c(c(C(F)(F)F)c3c2N)CCC4)n1`, the Potency is 23.5 µM (active).

`CS(=O)(=O)Oc1ccc2c(NC(N)=O)c(C(=O)c3ccc(Cl)cc3Cl)oc2c1`: the Potency was 14.8 µM (active).

Regarding `COc1cc2nccc(Oc3ccc(NC(=O)NC4CC4)c(Cl)c3)c2cc1C(N)=O`, the Potency is 4.69 µM (active).

Turning to `Fc1ccc(Cl)cc1-c1nc(Nc2ccncc2)c2nccnc2n1`, the Potency entry was “inactive”.

On to `NC(=O)c1ccc(-c2nc(-c3ccc4c(c3)OCCO4)c(-c3ccccn3)[nH]2)cc1`, for which the Potency result was “inactive”.

Take `Cc1cc(SCc2sc(-c3ccc(C(F)(F)F)cc3)nc2C)ccc1OCC(=O)O`: the Potency result was “inactive”.

Consider `COc1ccccc1-c1cccc(-c2c(O)c3cc(C#N)c(Cl)cc3[nH]c2=O)c1`, for which the Potency result was “inactive”.

For the compound `Cc1cn[nH]c1`, the Potency result is “inactive”.

Regarding `Nc1nc2c(ncn2COCCO)c(=O)[nH]1`, the Potency entry is “inactive”.

For the compound `CCCn1c(=O)c2[nH]c(C34CC5CC3C[C@@H](C5)C4)nc2n(CCC)c1=O`, the Potency result was “inactive”.

In the case of `CS(=O)(=O)c1ccc(C(=O)Nc2ccc(Cl)c(-c3ccccn3)c2)c(Cl)c1`, the Potency entry was “inactive”.

`C1COC(NC(C2CC2)C2CC2)=N1`: the Potency result is “inactive”.
